Screening results as filed in PubChem BioAssay.
Hits are enriched below; roughly 2.8% of the tested compounds scored in any of these assays.
GASC-1 inh: blocks human GASC-1 demethylase activity. GST-JMJD2C(1-420) H3K9me3 demethylation, DELFIA europium. actives 0.069% (n = 330,000). Q9H3R0. inhibition, % at 2.35 µM. AID 2099;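 active = more than half of a compound's replicate wells show inhibition beyond 50%, single wells judged on their own value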;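 also: signal counts dimethyl H3K9 product captured on neutravidin plate; 0% = median of DMSO wells and 100% = 0.3 times that DMSO median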
PP1 inh: blocks human PP1-alpha phosphatase, a PP5 counter-screen | P62136 | purified PP1alpha, OMFP fluorescence | inhibition, % at 6.7 µM | actives 0.9% (n = 320,000) | AID 2235;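 active = inhibition above the mean inhibition of all tested compounds plus 3 SD, computed separately for each screening campaign, cut at about 15% in these data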
PG9 Ab binder: small molecules binding HIV-1 gp120 antibody PG9 | actives 0.43% (n = 360,000) | TR-FRET gp120-PG9 antibody binding | inhibition, % at 6.7 µM; in the data active = inhibition above about 8.5%
PP5 primary: inhibitors of human protein phosphatase 5 (PP5); purified PP5c, OMFP substrate fluorescence; inhibition, % at 6.7 µM; actives 0.18% (n = 320,000); AID 1987;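 active = inhibition above the campaign's mean inhibition across all tested compounds plus 3 SD, cut at about 9.5% in these data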;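 also: 0% = DMSO only and 100% = 100 µM cantharidin control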
proKLK7 act: activates the human kallikrein-7 zymogen; P49862; purified proKLK7, EDANS-DABCYL substrate fluorescence; 100% is mature enzyme control, 0% vehicle; activation, % at 7 µM; actives 0.9% (n = 370,000);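 active = activation above the mean of all tested compounds plus 3 SD, computed per campaign excluding outliers beyond control limits, cut at about 13% in these data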
Rev-erbA mod: modulates human Rev-erb alpha binding to DNA; P20393; actives 0.79% (n = 370,000); activity, % at 10 µM; AID 1259318; Rev-erbα–FITC-DNA binding, fluorescence polarization, 90 min;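 active = activity above about 14%, limit read from the data; passing the limit was not always enough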;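 also: 0% = DMSO wells with 35 nM protein and 100% = DMSO wells with 750 nM protein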
Target sequence (P20393 whole entry, looked up): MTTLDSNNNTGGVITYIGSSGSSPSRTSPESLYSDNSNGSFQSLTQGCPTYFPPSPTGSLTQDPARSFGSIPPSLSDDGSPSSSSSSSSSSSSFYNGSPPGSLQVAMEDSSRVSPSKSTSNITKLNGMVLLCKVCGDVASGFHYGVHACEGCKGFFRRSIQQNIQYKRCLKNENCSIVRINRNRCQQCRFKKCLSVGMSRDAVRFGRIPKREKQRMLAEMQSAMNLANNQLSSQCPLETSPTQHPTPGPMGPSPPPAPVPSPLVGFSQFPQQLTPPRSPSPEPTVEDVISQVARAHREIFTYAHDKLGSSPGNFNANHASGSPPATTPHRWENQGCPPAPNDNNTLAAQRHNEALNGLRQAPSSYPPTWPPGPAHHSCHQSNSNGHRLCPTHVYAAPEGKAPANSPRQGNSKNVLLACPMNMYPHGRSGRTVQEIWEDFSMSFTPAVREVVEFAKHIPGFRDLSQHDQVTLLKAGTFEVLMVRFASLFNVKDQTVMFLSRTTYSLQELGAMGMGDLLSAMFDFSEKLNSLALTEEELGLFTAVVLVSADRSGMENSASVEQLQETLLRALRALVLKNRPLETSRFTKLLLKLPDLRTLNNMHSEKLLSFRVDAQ
PG9 binder conf: confirmation of small molecules binding HIV-1 gp120 antibody PG9; shares compounds with PG9 Ab binder; TR-FRET PG9 antibody binding, biochemical; inhibition, % at 6.7 µM; actives 90% (n = 1,500); in the data active = inhibition above about 9%
PGV04 counter: binds control antibody PGV04 in PG9 binder counter-screen; actives 95% (n = 1,500); shares compounds with PG9 Ab binder; inhibition, % at 6.7 µM; AID 651604; TR-FRET PGV04 antibody-gp120 binding, biochemical; in the data active = inhibition above about 9.5%
PG9 bind DR: small molecules binding HIV-1 gp120 antibody PG9. shares compounds with PG9 Ab binder. TR-FRET PG9 antibody-gp120 binding inhibition. IC50, µM. 95 tested, under 10 active. AID 651848; in the data active = IC50 below about 10 µM
PGV04 binding DR: binds control antibody PGV04 in PG9 counter-screen; shares compounds with PG9 Ab binder; TR-FRET binding to control antibody PGV04; actives 20% (n = 95); IC50, µM
PG126 DR counter: binds control antibody PG126 in PG9 counter-screen. shares compounds with PG9 Ab binder. TR-FRET binding to antibody PG126, counterscreen. IC50, µM. actives 20% (n = 95). AID 651939
The depositor's hits bear a star; i = inactive; x = no result shown. Rule as the data show it, unless noted: active = IC50 below about 9 µM; inactive = the rest.

SMILES	GASC-1 inh	PP1 inh	PG9 Ab binder	PP5 primary	proKLK7 act	Rev-erbA mod	PG9 binder conf	PGV04 counter	others
O=c1oc2cc(O)c(Cl)cc2c2ccccc12	-4.9	-2.0	66.5*	-3.8	-0.9	-2.2	62.1*	81.6*
Cc1ccc(/C=C/C(=O)c2ccccc2O)cc1	-3.1	-0.2	0.0	0.9	0.6	-1.8	x	x
Cc1cc(Br)c2nc3c(c(C(=O)O)c2c1)CCCCC3	-9.4	6.5	74.5*	-0.8	-0.1	-6.4	73.8*	88.3*
CCCCn1c(SCC(=O)NCc2ccccc2)nc2ccc(N3CCOCC3)cc2c1=O	56.0	6.7	19.3*	0.8	-0.2	-1.1	34.7*	55.5*
COc1cccc(-c2nc(CS(=O)(=O)CC(=O)NCCc3ccc(C)cc3)c(C)o2)c1	36.1	7.2	-0.2	4.5	0.6	5.7	x	x
CSc1ccc(C(=O)NC2CCSc3ccccc32)cc1 (stereo not drawn)	-13.6	5.7	15.8*	0.7	0.2	1.1	10.7*	10.1*	PG9 bind DR=>67;PGV04 binding DR=i;PG126 DR counter=i
COc1ccc2oc(=N)c(C(=O)Nc3ccccc3)cc2c1	x	-11.0	17.6*	-4.4	-13.4	-2.8	6.3	9.2*
NC(=O)c1ncn([C@@H]2O[C@H](C(=O)N[C@H](Cc3ccccc3)C(=O)N3CCN(CC(=O)Nc4ccccn4)CC3)[C@@H](O)[C@H]2O)n1	x	x	-1.2	x	0.3	-2.6	x	x
CN(C)CCCN1C(=O)C(O)=C(C(=O)c2cc3ccccc3o2)C1c1ccccn1 (stereo not drawn)	x	x	26.4*	x	-0.8	2.7	40.0*	51.0*
O=C(NCc1ccccc1)OC1CC2CC1[C@H]1CCCCN1C2 (stereo partly drawn)	x	x	x	x	0.0	4.9	x	x
Cc1cc(OCc2nn[nH]n2)c2c(C)c(CC(=O)O)c(=O)oc2c1	-3.7	-2.3	2.4	-1.4	11.5	-6.5	x	x
Cc1ccc(N=Cc2ccc(O)cc2O)cc1F	x	2.2	17.2*	0.5	-2.6	1.5	10.5*	15.5*
O=C(CCCn1c(=O)[nH]c2ccc(Br)cc2c1=O)NCc1ccc(Cl)cc1	1.7	-2.4	15.8*	0.3	0.0	15.3	18.4*	32.5*
COc1cccc(CN(C)C(=O)[C@@H](Cc2ccccc2)NC(=O)[C@H]2O[C@@H](n3ccc(=O)[nH]c3=O)[C@H](O)[C@@H]2O)c1	x	x	-1.0	x	-0.3	-2.2	x	x
Cc1ccc(S(=O)(=O)N[C@H](C(=O)Oc2ccc3c(C(F)(F)F)cc(=O)oc3c2)c2ccccc2)cc1	-5.4	-4.3	x	0.2	x	x	x	x
CC(=O)NC(CSc1cc(C)nc2ccc(Br)cc12)C(=O)O (stereo not drawn)	2.9	1.7	20.7*	0.0	1.1	2.1	34.5*	49.7*
CC(=O)Nc1ccc(NC(=O)c2cccc(-c3cc4ccccc4oc3=O)c2)cc1	-3.4	0.0	-0.7	0.7	0.3	0.4	x	x
O=C(/C=C/c1ccccc1)Nn1c(-c2cccs2)nc2ccccc2c1=O	3.6	1.6	-1.7	3.7	0.7	-1.2	x	x
O=C(Nc1ccc(F)cc1)Nc1c(-c2ccccc2)nc2ncccn12	x	x	x	x	8.4	3.2	x	x
CCCCn1c(SCC(=O)c2ccc(OCC)cc2)nc2cc(S(N)(=O)=O)ccc21	8.5	0.6	19.0*	0.4	-0.7	11.5	22.1*	35.3*
CCOC(=O)[C@]12CCCC=C1N(Cc1ccc(OC)cc1)C(=O)[C@@H]2CC(=O)NCCCCc1ccccc1	x	x	x	x	0.4	1.5	x	x
COc1ccc(S(=O)(=O)Nc2cccc(S(=O)(=O)N3CCCCCC3)c2)cc1	-1.0	-1.4	1.3	-0.2	-0.4	-1.5	x	x
Cc1c(Cl)c(-c2n[nH]c(=S)n2-c2ccc(F)cc2)nn1C	35.7	-3.1	10.4*	0.3	0.2	-1.1	11.9*	10.8*	PG9 bind DR=>67;PGV04 binding DR=i;PG126 DR counter=i
O=C1C2C3c4ccccc4C(c4ccccc43)C2C(=O)N1c1cccc2cccnc12 (stereo not drawn)	4.0	-1.3	10.0*	2.4	-0.1	4.9	4.9	7.1
CC(C)CC(=O)NC(=S)Nc1sc2c(c1C(N)=O)CCC2	1.7	-0.3	17.2*	0.4	-0.9	2.7	26.2*	33.1*
SMILES	GASC-1 inh	PP1 inh	PG9 Ab binder	PP5 primary	proKLK7 act	Rev-erbA mod	PG9 binder conf	PGV04 counter	others
Cc1nc(SCCc2nc3ccccc3[nH]2)c2oc3ccccc3c2n1	x	x	28.8*	x	0.2	7.6	10.8*	13.4*
Cc1cc2c(cc(C(=O)O)n2C)s1	-1.6	-2.6	-0.9	-0.3	0.6	1.6	x	x
Cc1cccc(N(Cc2cc3ccccc3[nH]c2=O)S(=O)(=O)c2ccccc2)c1	-21.3	1.4	-0.9	2.7	-0.9	-0.6	x	x
COc1ccc(/C(O)=C2/C(=O)C(=O)N(CCN(C)C)C2c2ccc(F)cc2)cc1Cl (stereo not drawn)	1.8	2.5	9.5*	1.9	0.3	10.7	20.2*	23.3*
CC(C)CCOc1ncnc2c1sc1nc3c(cc12)CSC(C)(C)C3	x	x	26.0*	x	-0.1	19.2	5.1	28.6*
CN(Cc1ccccc1)C(=O)OCc1cn(Cc2cccc(F)c2)nn1	x	x	x	x	0.4	1.0	x	x
CC(=O)Nc1ccc(S(=O)(=O)Nc2onc(C)c2C)cc1	x	x	x	x	x	-1.7	x	x
O=C(O)C1CC=CCC1C(=O)N1CCN(c2nc(-c3ccccc3Cl)c3cc(Br)ccc3n2)CC1 (stereo not drawn)	-1.2	17.4*	12.7*	0.1	0.1	2.8	25.4*	40.9*
O=c1[nH]cnc2c1ncn2C1O[C@H](CO)[C@@H](O)[C@H]1O (stereo partly drawn)	x	x	x	x	x	-3.0	x	x
COc1cnc(-c2ccccn2)nc1N(C)C	9.8	3.9	-3.0	2.3	3.2	-8.7	x	x
Cc1ccc(CNC(=O)c2cc3c(s2)CN(Cc2ccccc2)C3)cc1	15.0	2.4	17.9*	-1.3	-0.6	11.6	19.6*	21.4*
CS(=O)(=O)c1ccc(C(=O)Nc2ccc(N3CCCC3)cc2)c(Cl)c1	-3.3	0.5	-3.5	3.1	1.1	-2.9	x	x
O=C(NCc1ccco1)C1CCCN(S(=O)(=O)c2cccs2)C1 (stereo not drawn)	x	x	x	x	0.4	-0.7	x	x
N#Cc1c(-c2ccccc2)nc(SCC(=O)N(c2ccccc2)c2ccccc2)[nH]c1=O	-1.1	8.7	1.9	3.2	-0.1	2.6	x	x
COc1ccccc1CNC(=O)c1c(N)n(CCCN2CCOCC2)c2nc3ccccc3nc12	-14.3	x	1.5	x	-29.9	2.2	x	x
